Consider three sequences from the supplement of paper PMC10338343.

± gives the standard deviation.

The assay has as its system MILI (PIWIL2) piRISC loaded with L1MC piRNA (26 nt). In words: pre-steady-state target cleavage rate (min^-1); guide: L1MC piRNA 5'p-UAACUAAAUACUAUGCAAGCUGUAGG; MIWI and MILI are mouse PIWI proteins and EfPiwi is from a freshwater sponge; tags in brackets are library labels; higher = faster piRNA-guided slicing of the target. To be noted: auxiliary factor: none (no GTSF1). The method in brief:
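Cleave-'n-Seq: a transcribed, DNA-blocked target RNA library (0.1 nM) was mixed with 1 nM active affinity-purified piRISC carrying one synthetic guide, with or without 500 nM GTSF1 partner protein, in HEPES–potassium acetate buffer at 33 °C for 0–8 or 0–960 min. Uncleaved targets were sequenced and normalised to depth and to weakly complementary targets. Three trials were pooled, and k3 was capped at 0.0001 min^-1. The pre-steady-state cleavage rate came from a burst-and-steady-state fit.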
With UCCUGGAUGUCGAACGUAACAAUUUAGUUA, the “pre-steady-state target cleavage rate” value is below 0.0001.
Regarding UCCUGGAUGUCGAACGAUAGUAUUUACAUA, the “pre-steady-state target cleavage rate” value was below 0.0001.
Consider UCCUGGAUCAGCUUGCAUAGGUAUUUAGUUA, for which the “pre-steady-state target cleavage rate” value was 0.00357 ± 0.0027.
